The results in this text go back to PubChem BioAssay.

Entries with a potency or affinity are not part of this list. Active and inactive are the calls of the source. The limit is not given here; nearly all actives have IC50 up to about 0.91 µM.

For this assay, the target named is Calcium-dependent protein kinase 4 (Plasmodium falciparum (isolate 3D7)) (UniProt Q8IBS5). Description: PfCDPK4 kinase inhibitors, biochemical, TCAMS library (AID 1159588). Particulars: recombinant PfCDPK4, Kinase-Glo ATP depletion luminescence. A general note: In Kinase-Glo more light means more ATP remaining.
Sequence of Calcium-dependent protein kinase 4 (Plasmodium falciparum (isolate 3D7)) (Q8IBS5 whole entry, looked up): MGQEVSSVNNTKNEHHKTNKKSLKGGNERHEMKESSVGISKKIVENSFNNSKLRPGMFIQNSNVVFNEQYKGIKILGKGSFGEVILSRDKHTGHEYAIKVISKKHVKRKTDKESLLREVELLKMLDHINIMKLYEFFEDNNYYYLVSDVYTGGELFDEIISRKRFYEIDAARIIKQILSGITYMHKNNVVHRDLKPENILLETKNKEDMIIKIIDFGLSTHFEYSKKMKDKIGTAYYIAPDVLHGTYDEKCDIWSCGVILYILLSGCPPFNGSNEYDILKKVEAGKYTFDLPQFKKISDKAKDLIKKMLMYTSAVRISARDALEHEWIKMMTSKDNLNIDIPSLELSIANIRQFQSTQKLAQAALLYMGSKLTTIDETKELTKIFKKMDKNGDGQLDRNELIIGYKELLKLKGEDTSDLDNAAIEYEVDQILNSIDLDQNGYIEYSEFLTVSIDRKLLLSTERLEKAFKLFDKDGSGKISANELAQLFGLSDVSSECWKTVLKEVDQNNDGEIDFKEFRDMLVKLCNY
Take `Cc1ccc2[nH]c(C)c(Br)c(=O)c2c1`: the outcome was inactive.
Regarding `NC(=O)c1cccc(CNCc2ccc(-c3cccc(-c4nc5ccccc5[nH]4)c3)cc2)c1`, the outcome was inactive.
Then `O=C(Nc1cc2cc(-c3ccc(CN4CCCCC4)cc3)ccc2n2cnnc12)NC1CCCC1`, with “inactive”; and `CN1CCC(NCc2ccc(-c3ccc(Cl)cc3)cc2)CC1`, with “inactive”; and `CCCNc1ccc2nccc(CCN3CCC(NCc4ccc5c(n4)NC(=O)CS5)CC3)c2n1`, with “inactive”.
Then `COc1cc2c(C3CCN(CC4CCN(C(=O)/C=C/c5ccc(Cl)c(Cl)c5)CC4)CC3)c[nH]c2cn1`, with “inactive”; and `COc1cccc(CNC[C@@H](O)[C@H](Cc2ccccc2)NC(=O)c2cc(NC(C)C)cc(N3CCCCS3(=O)=O)c2)c1`, with “inactive”.
For `COc1ccc(NC(=O)/C=C/c2ccccc2Cl)cc1OCCN1CCC(N2CCCC2)CC1`, the outcome was inactive.
For the molecule `Clc1ncnc2scc(-c3ccc(Br)cc3)c12`, the result was inactive.
`Cc1cccc(Nc2nc(C)cc(N3CCCN(CC4CCCCC4)CC3)n2)c1`: the result was inactive.
The entry for `O=C(Nc1ccc2c(c1)OCO2)c1cc(-c2cccnc2)cnc1NCc1ccc2c(c1)OCO2` is “inactive”; for `Cc1ccnc(NC(c2cccc(Cl)c2Cl)c2ccc3cccnc3c2O)c1` (stereo not given) it is “inactive”; for `O=C(Nc1cccc(CN2CCCN(Cc3ccc(O)cc3)CC2)c1)c1cc(F)cc(F)c1` it is “inactive”.
Then `NC1=NC(c2ccccc2)(c2ccccc2)C(=O)N1Cc1ccc(-c2cccnc2)cc1`, with “inactive”.
For `CN1CCN(c2cccc(Nc3nccc(NCC(O)c4ccccc4)n3)c2)CC1` (stereo not given), the result was inactive.
Consider `CCC(C)(C)c1ccc(N2C(N)=NC(N)=NC2(C)C)cc1`, for which the result was inactive.
Take `CC(CNC(=O)C(c1cc2ccccc2o1)N1CCN(C(c2ccccc2)c2ccccc2)CC1)c1ccccc1` (stereo not given): the result was inactive.
The entry for `Cn1cnc(CCNC(=O)c2ccc(-c3ccc(-c4nc5ccc(C(F)(F)F)cc5[nH]4)s3)cc2)c1` is “inactive”; for `CN1CCN(c2cc(-c3cccnc3)nc(-c3ccncc3)n2)CC1` it is “inactive”.
The entry for `COc1ccc2nccc([C@@H](O)CN3CC[C@H](NCc4ccc5c(n4)NC(=O)CS5)[C@H](F)C3)c2c1` is “inactive”; for `c1ccc(-c2cc(NCCNc3cc(-c4ccccc4)nc4ccccc34)c3ccccc3n2)cc1` it is “inactive”.
For `NC1=NC2(CCCCC2)N(OCC2CCCCC2)C(N)=N1`, the outcome was inactive.
As for `O=C(Nc1ccc(OC2CCN(Cc3ccc(F)cc3)CC2)c(Cl)c1)c1ccoc1`, the result was inactive.
Then `O=S(=O)(Nc1cccc(CCN2CCC(N3CCCCC3)CC2)c1)c1cccc(C(F)(F)F)c1`, with “inactive”; and `Cc1c(C(=O)N2CCCC(C(F)(F)F)C2)sc2cccc(F)c12` (stereo not given), with “inactive”; and `CC(C)[C@H](NC(=O)c1ccc(O)c(-c2ccc(Cl)c(Cl)c2)c1)C(=O)NC1CCCCCC1`, with “inactive”.
Then `Cc1ccc(NC(=O)c2ccc3ncccc3c2)cc1OC1CCN(Cc2ccco2)C1` (stereo not given), with “inactive”; and `CCCCCN1CCCC(CNS(=O)(=O)c2ccc(C(=O)Nc3ccc(C(F)(F)F)cc3)cc2)C1` (stereo not given), with “inactive”; and `Cn1cncc1C(=O)Nc1cccc(-c2ccc(-c3nc4ccccc4[nH]3)s2)c1`, with “inactive”.
Consider `CCCCOc1ccc(N2C(N)=NC(N)=NC2(C)C)cc1`, for which the result was inactive.
On to `COc1ccc(NC(=O)Nc2cccc(-c3cccc(-c4nc5c(C)cccc5[nH]4)c3)c2)cc1`, for which the result was inactive.
Regarding `O=C(Nc1cccc(-c2ccc(-c3nc4ccc(C(F)(F)F)cc4[nH]3)s2)c1)c1cnc[nH]1`, the outcome was inactive.
`COc1cccc2cc(C(=O)N[C@@H](CC(C)C)C(=O)N[C@H](/C=N/N3C(=O)CN(Cc4ccccc4)C3=O)CCc3ccccc3)oc12`: the outcome was inactive.
Then `CCOc1ccc(-c2nc(NC(=O)Cc3cccc(OC)c3)sc2C)cc1`, with “inactive”.
In the case of `Cc1ccc(C2CC(c3cccs3)=NN2C(=O)c2ccc(Br)o2)cc1` (stereo not given), the outcome was inactive.
The entry for `CNc1ccc(CNCc2ccc(-c3ccc(-c4nc5ccc(C(F)(F)F)cc5[nH]4)s3)cc2)cc1` is “inactive”.
The entry for `Cc1ccc([N+](=O)[O-])cc1NC(=O)N(CC(O)c1ccccc1)C1CCCCC1` (stereo not given) is “inactive”; for `COc1ccc(CCN(C)CCOc2ccc(NC(=O)c3cc(SC)cc4c(=O)c5ccccc5[nH]c34)cc2)cc1OC` it is “inactive”.
The entry for `CC(C)C(C(=O)Nc1ccc(S(=O)(=O)N(C)C)cc1)c1ccc(Cl)cc1` (stereo not given) is “inactive”.
With `NC(=O)c1ccc(C(=O)Nc2cccc(-c3ccc(-c4nc5ccc(C(F)(F)F)cc5[nH]4)cc3)c2)cc1`, the outcome was inactive.
